# Bioassay records (PubChem BioAssay)
# An excerpt weighted towards active compounds, which were near 1.3% of everything screened.
# PTPN22 act – activators of human LYP (PTPN22) phosphatase; Q9Y2R2; 96,000 compounds, 0.11% hits; recombinant LYP, DiFMUP fluorescence; 0 = plate median, 100 = signal doubled; activation, % at 2 µM;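 active = activation at 2 µM above a set limit, the mean plus 5 SD, cut at about 37% in these data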
# Target sequence (Q9Y2R2 whole entry, looked up): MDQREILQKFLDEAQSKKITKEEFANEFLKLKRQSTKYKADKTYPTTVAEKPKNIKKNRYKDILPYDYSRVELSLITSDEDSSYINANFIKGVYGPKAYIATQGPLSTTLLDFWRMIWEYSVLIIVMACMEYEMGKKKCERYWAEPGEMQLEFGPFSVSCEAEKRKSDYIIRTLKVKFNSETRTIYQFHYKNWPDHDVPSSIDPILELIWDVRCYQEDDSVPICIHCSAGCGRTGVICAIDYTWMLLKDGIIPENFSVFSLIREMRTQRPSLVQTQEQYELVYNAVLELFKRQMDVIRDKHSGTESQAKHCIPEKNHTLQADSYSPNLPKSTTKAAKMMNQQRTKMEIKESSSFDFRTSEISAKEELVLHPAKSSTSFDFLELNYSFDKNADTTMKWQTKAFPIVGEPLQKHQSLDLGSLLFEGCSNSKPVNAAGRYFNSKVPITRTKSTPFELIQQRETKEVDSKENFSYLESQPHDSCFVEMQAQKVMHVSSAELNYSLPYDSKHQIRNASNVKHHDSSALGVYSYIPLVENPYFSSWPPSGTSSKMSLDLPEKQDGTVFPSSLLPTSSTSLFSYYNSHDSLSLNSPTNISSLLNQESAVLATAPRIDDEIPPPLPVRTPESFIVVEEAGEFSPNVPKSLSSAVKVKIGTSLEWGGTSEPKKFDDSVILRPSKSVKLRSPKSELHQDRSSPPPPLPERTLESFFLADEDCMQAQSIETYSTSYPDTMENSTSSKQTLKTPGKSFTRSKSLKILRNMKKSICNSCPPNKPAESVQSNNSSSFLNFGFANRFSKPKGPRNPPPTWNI
# HUVEC tox IL1B – toxic to HUVEC cells under IL-1B stimulation; HUVEC cell count loss, Hoechst imaging, IL-1B stimulated; cell count reduction, % at 2 µM; 94,000 compounds, 0.41% hits; AID 845;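 active = cell count reduction more than 3 SD above the screen-wide mean, cut at about 70% in these data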;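 note: normalized per plate to untreated control cells as the no-loss baseline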
# LYP inh 2 – LYP (human) phosphatase inhibition | recombinant LYP catalytic domain, DiFMUP fluorescence | inhibition, % at 2 µM | 96,000 compounds, 0.21% hits;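 active = inhibition at 2 µM at or above a set limit, the screen mean plus 3 SD, cut at about 24% in these data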;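 note: 0% = DMSO with enzyme and 100% = enzyme fully blocked by orthovanadate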
# IL1B NFkB pot – enhances IL-1B driven NFkB nuclear translocation. HUVEC IL-1B NFkB p65 nuclear translocation imaging. activation, % at 2 µM. 94,000 compounds, 0.3% hits;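 active = activation above 40%, about the mean plus 3 SD, also judged a hit on visual image review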;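 note: percent activation is computed from the nuclear over cytoplasmic p65 intensity ratio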
# IL1B NFkB inh – blocks IL-1B driven NFkB nuclear translocation in HUVEC cells; inhibition, % at 2 µM; HUVEC IL-1B NFkB p65 nuclear translocation imaging; 94,000 compounds, 0.43% hits;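 active = inhibition above about 30% together with a positive call from visual inspection of the well image, limit read from the data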;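 note: nuclear over cytoplasmic p65 intensity ratio measured by imaging; 0% = IL-1B stimulated DMSO wells and 100% = unstimulated DMSO wells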
# * = called active by the depositor; ? = inconclusive; nt = no result shown.
SMILES,PTPN22 act,HUVEC tox IL1B,LYP inh 2,IL1B NFkB pot,IL1B NFkB inh
Cc1onc(-c2c(Cl)cccc2Cl)c1C(=O)N/N=C(\N)COc1ccc(Cl)cc1,-5,6,7,2,-2
Cn1c(=O)c2c(nc(OCc3ccccc3)n2C)n(C)c1=O,2,-13,-2,1,-1
COc1ccc2nc(SCc3cnc(C)nc3N)[nH]c2c1,-57,-4,58*,-14,14
COC(=O)c1c(-c2ccccc2)csc1NC(=O)CSc1ncnc2sc(C)c(C)c12,-3,89*,5,12,-12
Cc1ccc(Cl)cc1N(Cc1ccc(C(=O)NCc2cccnc2)cc1)S(=O)(=O)c1ccccc1,-1,34,7,-1,1
CCN(CC)CCCn1c(=S)[nH]c2cc(Cl)ccc2c1=O,-13,78*,10,0,0
COc1ccc(C2=NN(C(=O)c3cccc([N+](=O)[O-])c3)C(c3cccc([N+](=O)[O-])c3)C2)cc1 (stereo unspecified),-4,-6,8,-5,5
CCOC(=O)c1ccc(COC(=O)c2cc3ccccc3oc2=O)o1,-9,76*,11,-2,2
CCCNS(=O)(=O)c1ccc(OCC(=O)N2CCOCC2)cc1,4,-20,-7,-5,5
CCCn1c(SCC(=O)N2CCN(S(=O)(=O)c3ccc(Cl)cc3)CC2)n[nH]c1=O,-1,-36,-1,16,-16
CCOc1ccc(C2=C(C=Nc3c(C)n(C)n(-c4ccccc4)c3=O)C(c3ccc(F)cc3)c3ccccc3O2)cc1 (stereo unspecified),-17,-1,17,-5,5
COc1ccc2cc(CN(Cc3ccco3)C(c3nnnn3C3CCCCC3)C(C)C)c(=O)[nH]c2c1 (stereo unspecified),-23,-7,26*,1,-1
CCOC(=O)c1c(-c2ccccc2)oc2cc(CN(C)C)c(O)c(CN(C)C)c12,10,16,-10,6,-6
COc1cccc(COc2nc3c(c(=O)n(C)c(=O)n3C)n2C)c1,7,12,-8,-38,38*
CCOC(=O)c1c(N2C(=O)C3C4C=CC(O4)C3C2=O)sc2c1CCCC2 (stereo unspecified),-4,19,6,19,-19
CCC1=NNc2cccc3c(OC)ccc1c23,-20,-85,22,40*,-40
CCCC(=O)Nc1c2c(nn1-c1ccc(C)cc1C)CSC2,-6,83*,4,-15,15
CCOc1cc(N2CCOCC2)c(OCC)cc1NC(=O)Cc1ccccc1OC,-6,18,8,3,-3
Cc1cc(C)n2c(SCC(=O)N3CCN(S(=O)(=O)c4ccc(Cl)cc4)CC3)nnc2n1,-26,-46,24*,2,-2
O=C(OCn1ncc(Br)c(Br)c1=O)c1ccccc1Cl,6,44,-7,-88,65*
O=C(CCC1CCCCC1)Nc1c2c(nn1-c1ccc(F)cc1)CS(=O)C2 (stereo unspecified),-6,76*,6,-5,5
COc1ccc(NC(=O)/C(Cl)=C(/Cl)S(=O)(=O)Cc2ccccc2)cn1,16,-3,-14,68*,-68
O=C(NCc1ccco1)C1CCN(C(=O)c2cc3sccc3n2Cc2ccc(F)cc2)CC1,-4,89*,1,-3,3
CCN1CCCC1Cn1cnc2c([nH]c3cccc(Cl)c32)c1=O (stereo unspecified),-5,-11,2,-30,30*
CCOCCCN(Cc1ccco1)C(=O)c1cc2c(=O)[nH]c3ccc(C)cc3c2s1,-1,-5,0,17,-17
SMILES,PTPN22 act,HUVEC tox IL1B,LYP inh 2,IL1B NFkB pot,IL1B NFkB inh
CCCCN(Cc1ccccc1)S(=O)(=O)c1cc(Br)cc2c1N(C(C)=O)C(C)C2 (stereo unspecified),-3,0,6,10,-10
CC(/C=N/NC(=O)c1n[nH]c2c1CCC2)=C\c1ccccc1,-9,6,9,31,-31
COc1c(N2CCN(C(=S)NCc3ccccc3)C(C)C2)c(F)cc2c(=O)c(C(=O)O)cn(C3CC3)c12 (stereo unspecified),-34,1,35*,8,-8
CCOc1cc(C2C(C(=O)c3ccc(C)o3)=C(O)C(=O)N2CCc2ccccc2)ccc1O (stereo unspecified),2,-27,3,-47,47*
CCOC(=O)COc1ccc2cc(C(=O)OCC)c(=O)oc2c1,4,-3,-6,-2,2
Cc1ccc(C(=O)NCc2nnc(SCC(=O)Nc3sc4c(c3C#N)CCCC4)n2C)cc1,-9,82*,10,33,-33
CCSc1nnc(NC(=O)Cc2cccc(OC)c2)s1,-2,47,3,-36,36*
O=C(CSc1ncn[nH]1)Nc1ccc(S(=O)(=O)N2CCCC2)cc1,2,-6,-4,3,-3
CCn1c(SCC(=O)c2ccccc2)nnc1-c1cnccn1,3,0,-6,-2,2
CC(=O)c1coc2ccc(OCCN3CCCCC3)cc12,-1,-27,2,43*,-43
CCCC(C)C(=O)NCc1ccccc1OC (stereo unspecified),10,0,-12,123*,-123
NC(=O)CSc1nnc(C2CC2)n1-c1ccccc1,11,7,-11,6,-6
CCOC(=O)CCc1c(C)c2c(C)nn(-c3ccccc3)c2[nH]c1=O,-5,-38,2,-32,32*
Cc1ccc(C)c(S(=O)(=O)NC(C)C(=O)Nc2ccc(-c3nc4ccccc4s3)cc2)c1 (stereo unspecified),3,-56,-1,5,-5
Cc1ccc(-c2nnn(CC(=O)N3CCN(c4ccccc4)CC3)n2)o1,-7,-6,7,3,-3
CCC(=O)c1ccc(N2CCN(C(=O)COc3ccc(F)cc3)CC2)c(F)c1,15,-2,-15,34,-34
COC(=O)c1cc(OC)c(OC)cc1NC(=O)CSc1ccccc1,0,-42,2,?,-65
N/C(Cc1cccs1)=N\OC(=O)COc1ccc(Br)cc1,11,3,-8,60*,-60
COc1ccc(C(C)(C)C)cc1NC(=O)c1c(C)noc1C,-5,4,2,19,-19
CC12CCC(C(=O)N(CSC(=S)N/N=C\c3ccccc3Cl)C1=O)C2(C)C (stereo unspecified),-14,95*,11,-99,100*
O=C(Nc1ccc(Br)cn1)C1CCCN1S(=O)(=O)c1ccccc1 (stereo unspecified),-11,-10,13,6,-6
Cc1ncc(CSc2nc3ccccc3[nH]2)c(N)n1,12,-10,-14,8,-8
COc1ccc(-n2sc3c(c2=S)-c2cc(OC)ccc2NC3(C)C)cc1,-6,-9,10,-2,2
CCN1C(=O)C2C(c3cccc(F)c3)NC(C)(C(=O)OC)C2C1=O (stereo unspecified),-8,-10,9,8,-8
O=C(NCN1CCCCC1)c1cccnc1,-3,-15,0,-1,1
O=C(NCCCN1CCCC1)C1CCN(C(=O)c2cc3sccc3n2Cc2ccc(F)cc2)CC1,-17,9,17,10,-10
CCCCNC(=O)c1cn(-c2ccc(OCC)cc2)c(=O)c2cc(OC)c(OC)cc12,0,-6,1,13,-13
O=C(c1ccco1)N1CCN(Cc2cccc(F)c2)CC1,13,-52,-18,-7,7
